Test results reported in PubChem BioAssay (NCATS).
Values joined by “and” are separate entries in the source; they are usually repeats but may differ in a detail not shown here. Identical values can stand only once. Inconclusive results are not listed. Active and inactive are the calls of the source. Unless noted, calls come from the whole dose curve; as a rule, active = well fitted curve in the direction sought with a large enough effect; inconclusive = small, poorly fitted or top-dose-only effect, or another doubt; inactive = no such curve, though single readings can be large; an effect the other way counts as inactive or inconclusive.

How the values were obtained:
[1] = OV-SAHO Cancer Cell Toxicity qHTS against the NCATS CANVASS Library (AID 1347348); note: series mostly up to about 38 µM; nearly all actives have a fitted effect of over 55% in size
Outline: (§1)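 1000 cells/well; 4 h settle; 11-pnt titration; 72 h, 37 degrees C, 5% CO2; CellTiter-Glo, 15min RT; luminescence read.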

[2] = U-118MG Cancer Cell Toxicity qHTS against the NCATS CANVASS Library (AID 1347351); note: series mostly up to about 38 µM
Outline: as §1

[3] = HEK-293 Cancer Cell Toxicity qHTS against the NCATS CANVASS Library (AID 1347355); note: series mostly up to about 46 µM; nearly all actives have a fitted effect of over 65% in size
Outline: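 1000 cells/well, 4 h pre-incubation 37 °C/5% CO2; 11-pnt titration; 72 h; CellTiter-Glo 15 min RT, luminescence.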

[4] = HPAF-II 18hr Apoptosis Induction qHTS against the NCATS CANVASS Library (AID 1347360)
Outline: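 Caspase-3/7 activation was measured with luminescent Caspase-Glo 3/7 reagent (15 min, RT) in HPAF-II cancer cells (500 cells/well). Before detection, cells had been treated for 18 h at 37 C with compounds (11 points).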

[5] = KB-3-1 Cancer Cell Toxicity qHTS against the NCATS CANVASS Library (AID 1347366); note: nearly all actives have a fitted effect of over 75% in size
Outline: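 CellTiter-Glo luminescence measured viability after 72 h at 37C. KB-3-1 cells were seeded at 500 per well in DMEM/10% FBS.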

[6] = target: Nuclear receptor subfamily 1 group I member 3 (Homo sapiens) (UniProt Q14994); experiment: qHTS for Constitutive Androstane Receptor (CAR) Agonist screened against the NCATS CANVASS Library (AID 1347373);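 note: every well also contained 1.5 µM PK11195 alongside the test compound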
Outline: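 Luciferase read-out (ONE-Glo, 30 min RT) of CYP2B6-2.2kb promoter activity in double-stable HepG2-hCAR cells after 24hr compound exposure with 1.5uM PK11195 present; viability measured first by CellTiter-Fluor.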

[7] = qHTS for H2AX Agonists against the NCATS CANVASS Library (AID 1347378)
Outline: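 Phospho-H2AX (S139) in CHO-K1 lysates measured by HTRF, reported as 665/615 nm emission ratio after 24 hr antibody incubation at room temperature. Cells were first treated with a compound series for 3 hr at 37C (0.76% DMSO final).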

[8] = Cytotoxicity qHTS for assessment of Hepg2 cells membrane integrity screened against the NCATS CANVASS Library (AID 1347387)
Outline: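 LDH release read by fluorescence (560 nm ex/590 nm em) after CytoTox-ONE addition and 10 min RT; signal tracks lysed cells. HepG2, 2000 cells/well, plated overnight; compound 5 hr, 37C, 5% CO2, final 0.59 nM - 46 uM, 11 points.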

[9] = qHTS assay for small molecule disruptors of mitochondrial membrane potential screened against the NCATS CANVASS Library (AID 1347389); note: series mostly up to about 46 µM; nearly all actives have a fitted effect of over 60% in size
Outline: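 Red/green fluorescence ratio read-out: J-aggregates ex 540/em 590 nm, monomers ex 490/em 535 nm. HepG2, 1 hr compound treatment, then 30 min Mito-MPS dye at 37C. 11-pt qHTS concentration series.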

[10] = Secretion counterscreen for inhibitors of the SERCaMP assay screened against the NCATS CANVASS Library (AID 1347390);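 note: light from luciferase secreted into medium read as a measure of general secretion; series mostly up to about 77 µM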
Outline: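 Counterscreen for secretory-pathway interference: after 4 h attachment, SH-SY5Y-GLuc cells were exposed 20 hours to compounds (final 0.001 - 77 uM), then coelenterazine added and GLuc luminescence recorded; Brefeldin A served as control.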

[11] = qHTS for activators of dead-cell proteases activity screened against the NCATS CANVASS Library (AID 1347392);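 note: luminescence from protease leaking out of membrane-damaged cells cleaving impermeant substrate; rising signal means more cytotoxicity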
Outline: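 Cytotoxicity in HepG2 cells was assessed by released protease cleaving AAF-aminoluciferin, with luminescence as signal. Exposure lasted 5 h at 37C across an 11-point series.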

[12] = qHTS for inhibitors of ER calcium dysfunction: SERCaMP assay screened against the NCATS CANVASS Library (AID 1347393);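 note: series mostly up to about 77 µM; lower secreted reporter signal means inhibitor of ER calcium depletion; nearly all actives have a fitted effect of over 40% in size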
Outline: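 qHTS in SH-SY5Y reporter cells: 16 h compound pretreatment, 4 h thapsigargin, then secreted Gaussia luciferase measured by luminescence.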

[13] = Viability qHTS for inhibitors of the SERCaMP assay screened against the NCATS CANVASS Library (AID 1347400); note: series mostly up to about 92 µM; nearly all actives have a fitted effect of over 70% in size
Outline: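 CellTiter-Glo luminescence readout after 48 h compound exposure (11-pnt qHTS series) of SH-SY5Y-GLuc SERCaMP MJH297 cells seeded at 1000 cells/well; bortezomib positive control.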

[14] = Redox Reaction Profiling qHTS: Assay Interference Panel against the NCATS CANVASS Library (AID 1347401)
Outline: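 Quantitative HTS over an 11-point series was run in HEPES pH 7.3 with 50 mM NaCl, 200 uM DTT and 5 uM resazurin. Initial and 15-min resorufin fluorescence readings were taken.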

[15] = qHTS for Hypoxia signaling pathway (HIF-1) agonists against the NCATS CANVASS Library (AID 1347375)
Outline: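 Read-out: beta-lactamase FRET (CCF4-AM, ex 405, em 460 and 530 nm) after 2 h at room temperature. ME-180 cells stably carrying HRE-bla were treated 17 h at 37C with compounds in an 11-point concentration series.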

[16] = qHTS for Inflammasome Signaling Inhibitors: IL-1-beta AlphaLISA screen against the NCATS CANVASS Library (AID 1347379);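 note: human THP-1 cells primed with LPS then triggered with ATP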
Outline: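 THP-1, 1 hr compound pre-incubation, then LPS 250 ng/mL + ATP 1.25 mM (final); 16 hr total with compound; IL-1B AlphaLISA, ex 680/em 615 nm; 11-point qHTS, up to 57.5 uM final.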

[17] = qHTS for Activators of p53 Stress Response Pathway screened against the NCATS CANVASS Library (AID 1347388)
Outline: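 p53RE-bla HCT-116 cells (4000/well) were plated 5 h at 37C, exposed to compounds for 16 h at 37C over an 11-point concentration series, then loaded with CCF4 for 2 h at room temperature; 460/530 nm emission ratio read.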

[18] = target: Glucocorticoid receptor (Homo sapiens) (UniProt P04150); experiment: GR-GFP Redistribution (AID 450;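 active = compounds whose dose series gives a full or clear partial fitted curve of increased nuclear translocation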; note: potency is the fitted concentration of half-maximal effect); settings: U2OS GR-GFP nuclear translocation, laser cytometry, 2 h
[19] = target: Glucocorticoid receptor (Homo sapiens) (UniProt P04150); experiment: GR-EFC Redistribution (AID 451; calls by dose curve; note: potency is the fitted concentration of half-maximal effect); settings: CHO-K1 GR-EFC translocation, beta-gal luminescence, 2 h
Outline: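 CHO-K1 cells stably expressing nuclear-localized β-gal enzyme acceptor and GR fused C-terminally to the enzyme donor fragment; ligand-driven nuclear translocation restores β-gal by complementation. Compounds titrated up to 46 uM final, 2 h at 37 °C; luminescence read.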

[20] = target: DNA dC->dU-editing enzyme APOBEC-3G (Homo sapiens) (UniProt Q9HC16); experiment: qHTS for inhibitors of Vif-A3G interactions: Validation (AID 588379)
Outline: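 Yellow fluorescence (Ex 488, Em 500-530) of Vif-coexpressing HeLa A3G-eYFP cells, scanned by Acumen cytometer, reports blocked A3G degradation. Cells plated at 700/well overnight at 37 deg C before compound addition, then a further overnight compound incubation at 37 deg C.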

Measured: Potency

Sequence of DNA dC->dU-editing enzyme APOBEC-3G (Homo sapiens) (Q9HC16 whole entry, looked up): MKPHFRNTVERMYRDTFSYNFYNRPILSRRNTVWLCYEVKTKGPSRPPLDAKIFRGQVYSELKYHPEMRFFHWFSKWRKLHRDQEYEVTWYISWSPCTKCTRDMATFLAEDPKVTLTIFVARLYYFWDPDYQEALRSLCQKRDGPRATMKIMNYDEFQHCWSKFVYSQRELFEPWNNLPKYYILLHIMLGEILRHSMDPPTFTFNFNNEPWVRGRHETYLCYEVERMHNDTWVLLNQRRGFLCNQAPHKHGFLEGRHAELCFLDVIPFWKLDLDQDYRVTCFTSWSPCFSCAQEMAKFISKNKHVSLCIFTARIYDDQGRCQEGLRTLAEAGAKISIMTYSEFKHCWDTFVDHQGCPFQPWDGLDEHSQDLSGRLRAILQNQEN
Sequence of Glucocorticoid receptor (Homo sapiens) (P04150 whole entry, looked up, the tested form may be a part): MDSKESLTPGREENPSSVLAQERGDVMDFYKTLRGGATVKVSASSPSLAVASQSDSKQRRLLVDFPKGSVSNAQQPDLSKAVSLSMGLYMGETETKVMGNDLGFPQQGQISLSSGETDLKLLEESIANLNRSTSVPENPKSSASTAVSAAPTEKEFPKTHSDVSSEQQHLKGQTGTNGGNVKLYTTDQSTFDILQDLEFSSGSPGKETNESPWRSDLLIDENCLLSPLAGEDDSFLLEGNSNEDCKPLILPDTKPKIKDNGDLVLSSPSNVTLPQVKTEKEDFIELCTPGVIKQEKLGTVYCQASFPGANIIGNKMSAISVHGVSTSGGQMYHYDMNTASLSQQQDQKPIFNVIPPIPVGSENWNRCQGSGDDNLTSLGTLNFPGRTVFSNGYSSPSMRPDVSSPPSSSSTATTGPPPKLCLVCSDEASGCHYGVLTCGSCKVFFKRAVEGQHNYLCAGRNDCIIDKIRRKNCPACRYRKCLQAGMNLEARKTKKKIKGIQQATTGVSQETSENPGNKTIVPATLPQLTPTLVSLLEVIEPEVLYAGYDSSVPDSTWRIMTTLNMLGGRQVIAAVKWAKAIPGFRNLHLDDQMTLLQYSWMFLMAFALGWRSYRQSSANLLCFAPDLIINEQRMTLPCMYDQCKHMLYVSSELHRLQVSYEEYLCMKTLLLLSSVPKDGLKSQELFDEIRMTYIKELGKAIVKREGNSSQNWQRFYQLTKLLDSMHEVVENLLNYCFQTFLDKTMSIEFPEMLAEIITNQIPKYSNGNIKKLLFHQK
Sequence of Nuclear receptor subfamily 1 group I member 3 (Homo sapiens) (Q14994 whole entry, looked up): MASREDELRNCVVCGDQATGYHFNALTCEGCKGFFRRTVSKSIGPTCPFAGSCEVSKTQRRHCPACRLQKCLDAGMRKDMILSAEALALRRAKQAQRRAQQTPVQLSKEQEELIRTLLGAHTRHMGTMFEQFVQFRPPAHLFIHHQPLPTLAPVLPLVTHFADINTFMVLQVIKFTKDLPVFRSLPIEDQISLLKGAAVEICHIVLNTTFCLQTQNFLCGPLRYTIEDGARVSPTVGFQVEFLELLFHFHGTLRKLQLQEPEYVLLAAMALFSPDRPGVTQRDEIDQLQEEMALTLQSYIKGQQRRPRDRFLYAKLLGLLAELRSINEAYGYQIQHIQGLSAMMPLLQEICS

C[C@@H]1O[C@@H](Oc2c(-c3ccc(O)cc3)oc3cc(O)cc(O)c3c2=O)[C@H](O)[C@H](O)[C@H]1O
inactive: [1] | [2] | [3] | [4] | [5] | [6] | [7] | [8] | [9] | [10] | [11] | [12] | [13] | [14]

C=C(C)[C@@H]1CC[C@]2(C)CC[C@]3(C)[C@H](CC[C@@H]4[C@@]5(C)CC[C@H](O)C(C)(C)[C@@H]5CC[C@]43C)[C@@H]12
inactive: [1] | [2] | [3] | [4] | [5] | [6] | [15] | [7] | [16] | [8] | [17] | [9] | [10] | [11] | [12] | [13] | [14]

CC1(C)CC[C@]2(C(=O)O)CC[C@]3(C)C(=CC[C@@H]4[C@@]5(C)C[C@@H](O)[C@H](O)C(C)(C)[C@@H]5CC[C@]43C)[C@@H]2C1
inactive: [4] | [5] | [6] | [16] | [9] | [10] | [13] | [14]

COc1ccc(Cl)cc1N=Nc1ncc[nH]1
inactive: [18] > 46 µM | [19] > 46 µM | [20]

C=CCN1CCc2cc(O)c(O)cc2[C@H](c2ccccc2)C1
inactive: [18] > 46 µM | [19] > 46 µM | [20]

CCCn1c(=O)[nH]c2nc(-c3ccc(S(=O)(=O)O)cc3)[nH]c2c1=O
inactive: [19] > 46 µM | [20]

N[C@@H](Cn1cc(I)c(=O)n(Cc2ccc(C(=O)O)cc2)c1=O)C(=O)O
inactive: [18] > 46 µM | [19] > 46 µM | [20]

N[C@@H](Cc1cc(CP(=O)(O)O)cc(-c2ccccc2Cl)c1)C(=O)O
inactive: [18] > 46 µM | [19] > 46 µM | [20]

CC(=O)Nc1ccc(OC[C@@H](O)CNC(C)C)cc1
inactive: [18] > 20.6 µM and > 46 µM | [19] > 20.6 µM and > 46 µM | [20]

N#CC(=C(/N)Sc1ccccc1N)/C(C#N)=C(/N)Sc1ccccc1N
inactive: [18] > 46 µM | [19] > 46 µM

c1ccc2oc(C3=NCCN3)cc2c1
inactive: [18] > 46 µM | [19] > 46 µM | [20]

C=C[C@@]1(C)CC(=O)[C@@]2(O)[C@@]3(C)[C@@H](O)CCC(C)(C)[C@@H]3[C@H](O)[C@H](OC(C)=O)[C@@]2(C)O1
inactive: [18] > 46 µM | [19] > 46 µM | [20]

CCCCCC#CCC#CCC#CCC#CCCCC(=O)O
inactive: [18] > 20.6 µM

NCCCCCCNS(=O)(=O)c1cccc2ccccc12
inactive: [18] > 46 µM | [19] > 46 µM | [20]

C[C@@]12C(=O)OC(=O)[C@@]1(C)[C@@H]1CC[C@@H]2O1
inactive: [18] > 46 µM | [19] > 46 µM | [20]

CCCCCCCCCCCCCCCC(=O)C(F)(F)F
inactive: [19] > 46 µM | [20]

CC(C)NC[C@@H](O)COc1ccc(CCOCC2CC2)cc1
inactive: [18] > 46 µM and > 20.6 µM | [19] > 46 µM and > 20.6 µM | [20]

O[C@@H](c1ccccc1)C1CCN(CCc2ccccc2)CC1
inactive: [18] > 46 µM | [19] > 46 µM | [20]

C[C@@H]1Nc2ccc(Cl)cc2S(=O)(=O)N1
inactive: [18] > 46 µM | [19] > 46 µM | [20]

N[C@@H](Cn1cc(F)c(=O)[nH]c1=O)C(=O)O
inactive: [18] > 46 µM | [19] > 46 µM | [20]

COc1ccccc1N1CCN(C[C@@H]2CN3C(=O)N(C)c4ccccc4C3=N2)CC1
inactive: [18] > 46 µM | [19] > 46 µM | [20]

CCC(C)(C)N=C(NC#N)Nc1cccnc1
inactive: [18] > 46 µM | [20]

Cc1cccc(/C=C\c2ccccc2)n1
inactive: [18] > 46 µM | [19] > 46 µM | [20]

NS(=O)(=O)c1cc2c(cc1Cl)N[C@@H]([C@@H]1C[C@@H]3C=C[C@H]1C3)NS2(=O)=O
inactive: [18] > 46 µM | [19] > 46 µM | [20]
